Several values for one entry are separate records, joined by “and”; a condition that tells them apart may be missing. Equal entries are not always repeated. Results filed as inconclusive are left out. Where a structure was tested more than once in an assay, its records may differ in their call. Activity calls are given as the source filed them. The calls were made as follows: active = hit-call score of the fitted dose curve at least 0.9, where 1 is the maximum; inconclusive = response in the unintended direction; inactive = score below 0.9.

One may read the AC50 as the midpoint of the concentration-response curve, whichever way the signal moves.

The test is described as follows: TOX21_p53_BLA_p4_viability: Viability Assessment in the Tox21 HCT-116 p53 Agonism Beta-lactamase Assay, Phase 4 (AID 2283597).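 Also: hits lower the luminescence signal meaning cytotoxicity.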 From the text:
TOX21_p53_BLA_p4 is a cell-based, single-readout assay that uses HCT116, a human intestinal cell line, […] in a 1536-well plate.TOX21_p53_BLA_p4_viability is an assay readout measuring cellular ATP content and detected with CellTiter-Glo Luciferase-coupled ATP quantitation.TOX21_p53_BLA_p4_viability used a type of viability reporter where loss-of-signal activity can be used to understand changes in the cell viability. Furthermore, this assay endpoint can be referred to as a secondary readout, because this assay has produced multiple assay endpoints where this one serves a viability function. To generalize the intended target to other relatable targets, this assay endpoint is annotated to the cell cycle intended target family, where the subfamily is cytotoxicity.
Thawing Method: Place 14 mL of pre-warmed thaw medium into a 15 mL of conical tub. Remove the vial of cells to be thawed from liquid nitrogen and thaw rapidly by placing at 37C in a water bath with gentle agitation for 1-2 minutes. Decontaminate the vial by wiping with 70% ethanol before opening in a biological safety cabinet. Transfer the vial contents drop-wise into 14 mL of thaw medium in a sterile 15-mL conical tub. Centrifuge cells at 900 rpm for 4 minutes and resuspend in thaw medium. Transfer contents to the T75 tissue culture flask containing Thaw Medium and place flask in a humidified 37C/5% CO2 incubator. Switch to growth medium at first passage.Propagation Method: Aspirate medium, rinse once in DPBS, add 0.25% Trypsin/EDTA and swirl to coat the cell evenly. Add an equal volume of Growth Medium to inactivate Trypsin after 2-3 minutes incubation at 37C. Centrifuge cells at 900 rpm for 4 minutes and resuspend in growth medium. Cell should be passage or fed at least twice a week.Assay Protocol: Harvest cells from culture in growth medium and resuspend in assay medium. 2.2 Dispense 4000 cells/5 uL/well into 1536-well black/clear bottom plates using a Multidrop dispenser. After the cells were incubated at 37C for 5 hours, 23 nL of compounds dissolved in DMSO were transferred to the assay plate by a PinTool resulting in a 217-fold dilution. Incubate the plates for 16 hours at 37C, 5% CO2. Add 1 uL of 6X LiveBLAzer FRET B/G (CCF4-AM) Substrate Mixture to each well using a BioRAPTR dispenser and incubate the plates at room temperature for 2 hours. Measure fluorescence intensity at 460 and 530 nm emission and 405 nm excitation by an Envision detector. Data is expressed as the ratio of 460nm/530nm emissions. Add 4 uL of Cell-titer Glo to each well using BioRAPTR and incubate the plates at room temperature for […]. For cell viability readout that measures cytotoxicity, 4 ul/well of CellTiter-Glo reagent was added into the assay plates using a Flying Reagent Dispenser. After 30 min incubation at room temperature, the luminescence intensity in the plates was measured using a ViewLux plate reader.
For the compound `CCN(CC)C(=O)N[C@H]1C[C@@H]2c3cccc4[nH]cc(c34)C[C@H]2N(C)C1`, the result was inactive.

`COc1cc(CC(C)N)cc2c1OCO2` (stereo not given): the result was inactive.

With `C=CCCC#N`, the result was inactive.

In the case of `[CH3][Hg][Cl]`, the outcome was inactive.

With `O=C1OC2(c3cc(Br)c(O)cc3Oc3c2cc(Br)c(O)[c]3[Hg])c2ccccc21` (stereo not given), the result was inactive.

For `Clc1ccc(-c2ccc(Cl)c(Cl)c2Cl)c(Cl)c1Cl`, the compound was called inactive.

As to `CCN(CC)CCOC(=O)C(C)(c1ccccc1)c1ccccc1`, the compound was classed as inactive.

Regarding `Fc1ccc(C(OCCN2CCN(CCCc3ccccc3)CC2)c2ccc(F)cc2)cc1`, the concentration at half-maximal activity (AC50) was 25.1 µM (active).

For `CNC(=N[N+](=O)[O-])NCC1CCOC1` (stereo not given), the compound was called inactive.

As to `Cc1nnc2n1-c1sc(Br)cc1C(c1ccccc1Cl)=NC2`, the result was inactive.

Take `CCOC(=O)N(C)C(=O)CSP(=S)(OCC)OCC`: the call was inactive.

As to `Clc1ccc(C(Cl)(Cl)Cl)cc1Cl`, the compound was called inactive.

As to `CCCCCC[N+](=O)[O-]`, the compound was called inactive.

Consider `CCN(CC)CCO[C@H]1CC[C@@]2(C)C(=CC[C@@H]3[C@@H]2CC[C@]2(C)C(=O)CC[C@@H]32)C1`, for which the compound was called inactive.

For the compound `CCCCCCC#N`, the result was inactive.

Regarding `CC(=O)C=Cc1ccc2c(c1)OCO2`, the compound was classed as inactive.

For the compound `CC1CCC(C(C)C)C(OC(=O)c2ccccc2N)C1` (stereo not given), the AC50 is 45.5 µM (active) and 34.7 µM (active).

In the case of `CCC[N+](=O)[O-]`, the compound was classed as inactive.

Take `CC(C)(O)C#N`: the outcome was inactive.

As for `Cc1ccccc1-n1c(C)nc2ccccc2c1=O`, the compound was classed as inactive.

`Oc1cc(Cl)ccc1Cl`: the outcome was inactive.

`COc1ccc(Cc2nccc3cc(OC)c(OC)cc23)cc1OC`: the compound was called inactive.

Turning to `C[N+]1(CCF)[C@@H]2CC[C@H]1CC(OC(=O)C(O)(c1ccccc1)c1ccccc1)C2` (stereo not given in full), the outcome was inactive.

In the case of `COc1cc(CC(C)N)cc(OC)c1OC` (stereo not given), the outcome was inactive.

With `OC(c1ccc(F)cc1)(c1cncnc1)c1ccccc1Cl` (stereo not given), the call was inactive.

For the compound `CCc1cccc(C)c1N(C(=O)CCl)[C@@H](C)COC`, the call was inactive.

Regarding `N#CCCl`, the compound was called inactive.

With `O=C1CCCCC1CN1CCCCC1` (stereo not given), the outcome was inactive.

For `CNNC`, the outcome was inactive.

Take `N#Cc1sc2c(=O)c3ccccc3c(=O)c=2sc1C#N`: the AC50 is 8.76 µM (active).

With `CC(C)(C#N)C(C)(C)C#N`, the call was inactive.

For the compound `OCC(Br)CBr` (stereo not given), the outcome was inactive.

Turning to `BrCC(Br)(Br)Br`, the result was inactive.

Regarding `CNC(C)Cc1ccc2c(c1)OCO2` (stereo not given), the call was inactive.

Regarding `CCc1cc(OC)c(C[C@@H](C)N)cc1OC`, the compound was classed as inactive.

Take `BrC(Br)Br`: the outcome was inactive.

Take `CC(C)(c1cc(Cl)c(O)c(Cl)c1)c1cc(Cl)c(O)c(Cl)c1`: the concentration at half-maximal activity (AC50) is 62.3 µM (active) and the compound was classed as inactive.

Take `N#CC(C#N)=Cc1ccc(O)c(O)c1`: the call was inactive.

For the compound `C[C@]1(O)CC[C@H]2[C@@H]3CCC4=CC(=O)CC[C@]4(C)[C@@]3(F)[C@@H](O)C[C@@]21C`, the call was inactive.

Values taken from PubChem BioAssay (EPA / NIEHS).
